These results are taken from article PMC7862700, “An all-to-all approach to the identification of sequence-specific readers for epigenetic DNA modifications on cytosine”.

Assay in all cases: DAPPL (digital affinity profiling via proximity ligation, sequencing); 10 mM Tris-HCl pH 7.5, 50 mM NaCl, 1 mM DTT, 4% glycerol, room temperature, 30 min; GST-TFs on glutathione beads, 16-mer random dsDNA library, 0.1% formaldehyde crosslink after washing; high values mean tight binding
For one assay, the target named is T1, FEV (Homo sapiens, UniProt Q99581 1-238).
T1 sequence: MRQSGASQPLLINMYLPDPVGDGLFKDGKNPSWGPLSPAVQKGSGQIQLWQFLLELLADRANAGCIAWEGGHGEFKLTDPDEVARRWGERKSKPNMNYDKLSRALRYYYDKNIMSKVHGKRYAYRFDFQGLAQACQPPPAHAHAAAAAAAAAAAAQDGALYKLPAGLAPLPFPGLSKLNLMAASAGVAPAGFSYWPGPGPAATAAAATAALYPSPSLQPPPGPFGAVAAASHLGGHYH
Conditions: protein: recombinant; tags: N-terminal GST; dsDNA, one strand shown. Put shortly:
(§1)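 Yeast served to express human transcription factors as GST fusions, which were then captured on glutathione beads and labelled with DNA barcodes. Pooled with a tag-only sample, they were incubated with 200 nmole of a 16-mer random double-stranded DNA library for 30 min at room temperature in Tris/NaCl/DTT/glycerol buffer, washed, crosslinked with 0.1% formaldehyde, ligated by proximity, amplified by PCR and sequenced. Dividing each hexamer's read frequency for a factor by its frequency for the tag-only sample gives the binding signal.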

The next assay has as its target ETV5 (Homo sapiens, UniProt P41161 1-510). The note with it: protein: recombinant; tags: N-terminal GST; dsDNA, one strand shown. Summed up: as §1
A further assay has as its target HSF1 (Homo sapiens, UniProt Q00613 1-529). Conditions: protein: recombinant; tags: N-terminal GST; chain copies: 3; dsDNA, one strand shown. Summed up: as §1
A further assay deals with T2, SPIC (Homo sapiens, UniProt Q8N5J4 1-248).
T2 sequence: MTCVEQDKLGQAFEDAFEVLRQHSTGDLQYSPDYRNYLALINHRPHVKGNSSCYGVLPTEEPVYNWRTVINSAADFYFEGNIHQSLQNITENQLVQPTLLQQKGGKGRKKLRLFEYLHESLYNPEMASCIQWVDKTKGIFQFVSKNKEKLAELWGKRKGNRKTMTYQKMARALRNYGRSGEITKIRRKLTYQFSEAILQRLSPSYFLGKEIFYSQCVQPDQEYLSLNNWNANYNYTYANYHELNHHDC
The note with it: protein: recombinant; tags: N-terminal GST; dsDNA, one strand shown. Summed up: as §1

The next assay has as its target ELF4 (Homo sapiens, UniProt Q99607 1-663). The note with it: protein: recombinant; tags: N-terminal GST; dsDNA, one strand shown. Put shortly:
as §1

Another assay concerns the target T3, ELK4 (Homo sapiens, UniProt P28324-2 1-405).
T3 sequence: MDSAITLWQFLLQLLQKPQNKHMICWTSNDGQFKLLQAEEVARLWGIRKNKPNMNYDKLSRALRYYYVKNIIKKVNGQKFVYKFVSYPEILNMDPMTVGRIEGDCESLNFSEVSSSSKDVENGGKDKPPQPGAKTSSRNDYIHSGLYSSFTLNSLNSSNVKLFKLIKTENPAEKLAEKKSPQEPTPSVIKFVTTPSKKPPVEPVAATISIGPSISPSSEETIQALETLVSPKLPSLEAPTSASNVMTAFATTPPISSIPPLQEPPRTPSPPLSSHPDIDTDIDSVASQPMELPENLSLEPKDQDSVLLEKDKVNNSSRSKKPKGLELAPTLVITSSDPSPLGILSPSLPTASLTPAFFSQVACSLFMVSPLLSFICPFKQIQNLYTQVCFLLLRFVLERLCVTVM
Conditions: protein: recombinant; tags: N-terminal GST; dsDNA, one strand shown. Put shortly: as §1

For the next assay, the target named is T4, ETV2 (Homo sapiens, UniProt O00321 1-342).
T4 sequence: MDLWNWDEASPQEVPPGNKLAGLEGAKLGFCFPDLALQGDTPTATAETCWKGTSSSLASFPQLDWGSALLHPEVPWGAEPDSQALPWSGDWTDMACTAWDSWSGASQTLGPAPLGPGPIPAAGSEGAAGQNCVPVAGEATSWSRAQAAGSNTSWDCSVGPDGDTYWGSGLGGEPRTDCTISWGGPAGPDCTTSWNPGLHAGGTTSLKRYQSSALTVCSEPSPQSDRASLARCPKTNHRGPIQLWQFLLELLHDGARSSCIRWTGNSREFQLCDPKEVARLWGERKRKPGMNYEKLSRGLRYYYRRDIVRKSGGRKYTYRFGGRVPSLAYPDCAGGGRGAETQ
Conditions: protein: recombinant; tags: N-terminal GST; dsDNA, one strand shown. Put shortly: as §1

In another assay the target is T5, ELF3 (Homo sapiens, UniProt P78545 1-371).
T5 sequence: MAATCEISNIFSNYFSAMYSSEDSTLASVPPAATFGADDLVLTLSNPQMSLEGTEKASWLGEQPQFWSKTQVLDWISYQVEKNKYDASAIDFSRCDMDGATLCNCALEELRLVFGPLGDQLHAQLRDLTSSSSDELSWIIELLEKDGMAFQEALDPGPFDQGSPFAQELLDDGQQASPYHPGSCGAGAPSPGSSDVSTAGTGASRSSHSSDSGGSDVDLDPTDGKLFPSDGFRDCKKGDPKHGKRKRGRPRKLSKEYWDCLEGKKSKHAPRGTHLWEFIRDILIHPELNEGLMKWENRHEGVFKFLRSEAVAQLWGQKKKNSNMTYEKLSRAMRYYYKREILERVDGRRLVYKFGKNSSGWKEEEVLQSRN
Conditions: protein: recombinant; tags: N-terminal GST; dsDNA, one strand shown. Summed up: as §1

In the next assay the target is CRX (Homo sapiens, UniProt O43186 1-299). Conditions: protein: recombinant; tags: N-terminal GST; dsDNA, one strand shown. Put shortly: as §1
For another assay, the target named is ETV1 (Homo sapiens, UniProt P50549 1-477). Conditions: protein: recombinant; tags: N-terminal GST; dsDNA, one strand shown. Put shortly: as §1
The target of another assay is T6, ERF (Homo sapiens, UniProt P50548 1-548).
T6 sequence: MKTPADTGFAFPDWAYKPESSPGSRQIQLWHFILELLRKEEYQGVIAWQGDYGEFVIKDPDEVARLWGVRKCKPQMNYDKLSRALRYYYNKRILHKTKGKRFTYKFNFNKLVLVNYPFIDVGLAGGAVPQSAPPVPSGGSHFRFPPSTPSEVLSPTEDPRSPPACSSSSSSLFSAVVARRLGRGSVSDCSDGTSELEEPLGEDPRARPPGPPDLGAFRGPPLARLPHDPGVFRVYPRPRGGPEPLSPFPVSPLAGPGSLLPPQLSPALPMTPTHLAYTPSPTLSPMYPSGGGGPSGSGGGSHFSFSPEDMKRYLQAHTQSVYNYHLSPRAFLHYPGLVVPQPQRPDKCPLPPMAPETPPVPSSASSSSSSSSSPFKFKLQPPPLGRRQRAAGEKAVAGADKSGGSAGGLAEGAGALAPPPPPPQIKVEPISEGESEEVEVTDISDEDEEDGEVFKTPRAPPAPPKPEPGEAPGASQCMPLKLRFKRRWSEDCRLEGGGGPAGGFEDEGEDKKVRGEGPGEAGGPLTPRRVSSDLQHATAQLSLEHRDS
The note with it: protein: recombinant; tags: N-terminal GST; dsDNA, one strand shown. Summed up: as §1

A further assay deals with T7, ETV3L (Homo sapiens, UniProt Q6ZN32 1-361).
T7 sequence: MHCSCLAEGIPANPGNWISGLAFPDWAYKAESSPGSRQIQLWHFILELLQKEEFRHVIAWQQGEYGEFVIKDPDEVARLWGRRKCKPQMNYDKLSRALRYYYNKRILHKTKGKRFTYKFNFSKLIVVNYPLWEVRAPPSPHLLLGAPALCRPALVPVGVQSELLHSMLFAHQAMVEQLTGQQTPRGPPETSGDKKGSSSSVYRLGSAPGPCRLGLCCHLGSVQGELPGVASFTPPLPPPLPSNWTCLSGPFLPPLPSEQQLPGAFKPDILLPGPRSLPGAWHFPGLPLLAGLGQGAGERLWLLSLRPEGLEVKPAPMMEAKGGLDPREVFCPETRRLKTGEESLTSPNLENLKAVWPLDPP
The note with it: protein: recombinant; tags: N-terminal GST; dsDNA, one strand shown. Summed up: as §1

A further assay concerns the target T8, ETS2 (Homo sapiens, UniProt P15036 1-469).
T8 sequence: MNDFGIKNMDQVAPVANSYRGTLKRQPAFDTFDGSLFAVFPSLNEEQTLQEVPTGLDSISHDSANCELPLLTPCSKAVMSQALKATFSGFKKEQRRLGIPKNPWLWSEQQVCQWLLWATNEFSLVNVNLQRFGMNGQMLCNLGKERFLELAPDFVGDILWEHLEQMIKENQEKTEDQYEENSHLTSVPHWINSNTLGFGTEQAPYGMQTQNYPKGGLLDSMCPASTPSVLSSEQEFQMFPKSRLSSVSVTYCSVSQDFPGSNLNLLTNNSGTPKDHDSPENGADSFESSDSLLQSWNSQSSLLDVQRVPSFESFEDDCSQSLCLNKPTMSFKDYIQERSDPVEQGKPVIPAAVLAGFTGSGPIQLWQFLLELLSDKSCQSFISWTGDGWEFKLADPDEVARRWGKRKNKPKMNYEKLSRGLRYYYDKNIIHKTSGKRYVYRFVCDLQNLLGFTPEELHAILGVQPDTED
Conditions: protein: recombinant; tags: N-terminal GST; dsDNA, one strand shown. Put shortly: as §1

The target in another assay is T9, SPDEF (Homo sapiens, UniProt O95238 1-335).
T9 sequence: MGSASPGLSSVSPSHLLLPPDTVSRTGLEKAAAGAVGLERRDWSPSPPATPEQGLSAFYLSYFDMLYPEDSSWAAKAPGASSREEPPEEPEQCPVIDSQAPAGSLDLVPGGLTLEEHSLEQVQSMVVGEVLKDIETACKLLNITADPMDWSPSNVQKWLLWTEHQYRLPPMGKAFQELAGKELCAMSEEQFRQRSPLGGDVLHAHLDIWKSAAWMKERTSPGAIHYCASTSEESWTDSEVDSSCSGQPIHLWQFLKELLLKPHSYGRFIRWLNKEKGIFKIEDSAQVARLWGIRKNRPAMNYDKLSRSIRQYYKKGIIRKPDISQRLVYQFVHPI
Conditions: protein: recombinant; tags: N-terminal GST; dsDNA, one strand shown. Summed up:
as §1

The target in a further assay is T10, ETV7 (Homo sapiens, UniProt Q9Y603 1-341).
T10 sequence: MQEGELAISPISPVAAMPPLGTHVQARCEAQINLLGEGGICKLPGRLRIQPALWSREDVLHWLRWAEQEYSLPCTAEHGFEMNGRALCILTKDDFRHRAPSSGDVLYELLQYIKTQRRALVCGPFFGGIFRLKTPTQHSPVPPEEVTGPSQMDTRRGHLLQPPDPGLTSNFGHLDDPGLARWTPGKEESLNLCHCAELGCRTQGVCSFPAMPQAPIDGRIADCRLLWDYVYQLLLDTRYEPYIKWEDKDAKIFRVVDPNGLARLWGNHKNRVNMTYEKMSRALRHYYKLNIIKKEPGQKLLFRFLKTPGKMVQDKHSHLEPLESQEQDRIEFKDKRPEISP
The note with it: protein: recombinant; tags: N-terminal GST; dsDNA, one strand shown. Put shortly: as §1

In the next assay the target is T11, ELF5 (Homo sapiens, UniProt Q9UKW6-2 1-255).
T11 sequence: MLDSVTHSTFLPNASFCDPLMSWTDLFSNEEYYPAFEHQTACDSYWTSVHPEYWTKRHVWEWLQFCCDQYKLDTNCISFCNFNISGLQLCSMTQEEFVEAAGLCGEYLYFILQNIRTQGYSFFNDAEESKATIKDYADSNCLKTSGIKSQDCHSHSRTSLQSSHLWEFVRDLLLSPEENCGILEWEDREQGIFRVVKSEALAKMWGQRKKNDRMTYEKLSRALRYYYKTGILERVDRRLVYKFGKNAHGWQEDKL
The note with it: protein: recombinant; tags: N-terminal GST; dsDNA, one strand shown. Put shortly: as §1

A further assay concerns the target T12, ETV3 (Homo sapiens, UniProt P41162-2 1-143).
T12 sequence: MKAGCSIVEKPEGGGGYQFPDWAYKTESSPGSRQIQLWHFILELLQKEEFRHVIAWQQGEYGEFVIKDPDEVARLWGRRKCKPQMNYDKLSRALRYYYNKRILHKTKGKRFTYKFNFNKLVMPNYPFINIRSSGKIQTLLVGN
The note with it: protein: recombinant; tags: N-terminal GST; dsDNA, one strand shown. Put shortly: as §1

For a further assay, the target named is ETV6 (Homo sapiens, UniProt P41212 1-452). Conditions: protein: recombinant; tags: N-terminal GST; dsDNA, one strand shown. Summed up:
as §1

Chain of ETV6 (P41212 whole entry): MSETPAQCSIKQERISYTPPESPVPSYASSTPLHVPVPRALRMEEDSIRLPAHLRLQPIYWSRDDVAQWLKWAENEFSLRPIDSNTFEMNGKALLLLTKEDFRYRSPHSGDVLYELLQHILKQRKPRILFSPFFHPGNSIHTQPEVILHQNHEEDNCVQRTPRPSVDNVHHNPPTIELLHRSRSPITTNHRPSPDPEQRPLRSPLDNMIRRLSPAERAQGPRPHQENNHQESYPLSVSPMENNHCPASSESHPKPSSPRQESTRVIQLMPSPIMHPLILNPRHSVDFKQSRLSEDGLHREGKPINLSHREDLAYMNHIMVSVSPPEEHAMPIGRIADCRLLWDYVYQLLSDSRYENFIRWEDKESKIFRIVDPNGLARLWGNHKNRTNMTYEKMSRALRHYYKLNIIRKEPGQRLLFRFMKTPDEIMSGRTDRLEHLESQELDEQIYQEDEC
Chain of HSF1 (Q00613 whole entry): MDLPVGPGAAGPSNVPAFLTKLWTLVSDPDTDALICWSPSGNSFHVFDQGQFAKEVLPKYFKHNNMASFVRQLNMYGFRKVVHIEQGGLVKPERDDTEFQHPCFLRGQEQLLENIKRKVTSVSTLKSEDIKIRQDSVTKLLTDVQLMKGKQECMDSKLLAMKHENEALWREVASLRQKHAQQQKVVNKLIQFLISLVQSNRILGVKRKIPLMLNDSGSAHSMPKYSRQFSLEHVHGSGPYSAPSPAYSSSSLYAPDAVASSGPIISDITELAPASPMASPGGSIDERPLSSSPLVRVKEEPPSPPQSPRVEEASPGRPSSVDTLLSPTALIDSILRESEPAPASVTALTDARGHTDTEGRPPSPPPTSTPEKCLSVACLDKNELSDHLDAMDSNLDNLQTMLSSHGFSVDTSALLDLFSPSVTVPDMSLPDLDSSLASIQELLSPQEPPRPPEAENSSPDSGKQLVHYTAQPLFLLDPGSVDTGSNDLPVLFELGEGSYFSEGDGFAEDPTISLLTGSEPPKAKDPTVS
Chain of CRX (O43186 whole entry): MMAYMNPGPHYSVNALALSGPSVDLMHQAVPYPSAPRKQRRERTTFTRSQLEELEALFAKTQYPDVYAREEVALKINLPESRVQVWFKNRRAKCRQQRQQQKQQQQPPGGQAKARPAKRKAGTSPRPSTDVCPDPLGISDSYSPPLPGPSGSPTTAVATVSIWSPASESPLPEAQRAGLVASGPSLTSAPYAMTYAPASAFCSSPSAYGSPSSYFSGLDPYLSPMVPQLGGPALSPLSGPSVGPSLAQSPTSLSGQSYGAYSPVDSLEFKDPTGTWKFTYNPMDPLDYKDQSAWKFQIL
Chain of ETV1 (P50549 whole entry): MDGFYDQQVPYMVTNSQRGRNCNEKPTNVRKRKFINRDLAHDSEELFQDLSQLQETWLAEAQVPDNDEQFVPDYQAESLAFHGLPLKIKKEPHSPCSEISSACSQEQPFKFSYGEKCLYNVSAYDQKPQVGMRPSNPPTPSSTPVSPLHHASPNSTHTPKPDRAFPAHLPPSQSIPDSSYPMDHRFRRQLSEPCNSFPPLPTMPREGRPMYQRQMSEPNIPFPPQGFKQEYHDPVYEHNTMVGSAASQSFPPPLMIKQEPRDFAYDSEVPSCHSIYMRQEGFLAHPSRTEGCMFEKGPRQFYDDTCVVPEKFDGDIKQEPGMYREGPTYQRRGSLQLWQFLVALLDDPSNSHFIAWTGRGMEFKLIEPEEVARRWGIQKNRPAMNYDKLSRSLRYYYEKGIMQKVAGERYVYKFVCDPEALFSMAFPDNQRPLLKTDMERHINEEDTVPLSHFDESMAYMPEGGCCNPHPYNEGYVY
Chain of ELF4 (Q99607 whole entry): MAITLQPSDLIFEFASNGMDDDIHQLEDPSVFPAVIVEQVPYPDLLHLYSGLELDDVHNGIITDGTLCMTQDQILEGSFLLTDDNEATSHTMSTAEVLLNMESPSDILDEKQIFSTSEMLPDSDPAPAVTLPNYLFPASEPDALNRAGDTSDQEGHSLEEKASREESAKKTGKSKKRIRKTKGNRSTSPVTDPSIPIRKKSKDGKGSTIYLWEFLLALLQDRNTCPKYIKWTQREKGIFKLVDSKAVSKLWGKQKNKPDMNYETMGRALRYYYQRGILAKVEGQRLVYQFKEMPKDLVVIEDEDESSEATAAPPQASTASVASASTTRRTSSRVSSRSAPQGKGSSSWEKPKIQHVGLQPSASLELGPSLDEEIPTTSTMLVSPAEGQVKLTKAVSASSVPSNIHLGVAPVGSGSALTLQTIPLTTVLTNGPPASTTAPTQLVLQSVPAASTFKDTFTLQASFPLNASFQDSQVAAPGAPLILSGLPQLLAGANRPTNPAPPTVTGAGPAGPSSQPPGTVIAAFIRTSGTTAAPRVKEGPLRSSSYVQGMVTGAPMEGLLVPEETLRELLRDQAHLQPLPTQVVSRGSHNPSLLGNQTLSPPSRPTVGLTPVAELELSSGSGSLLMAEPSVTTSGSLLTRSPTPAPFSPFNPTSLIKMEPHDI
Chain of ETV5 (P41161 whole entry): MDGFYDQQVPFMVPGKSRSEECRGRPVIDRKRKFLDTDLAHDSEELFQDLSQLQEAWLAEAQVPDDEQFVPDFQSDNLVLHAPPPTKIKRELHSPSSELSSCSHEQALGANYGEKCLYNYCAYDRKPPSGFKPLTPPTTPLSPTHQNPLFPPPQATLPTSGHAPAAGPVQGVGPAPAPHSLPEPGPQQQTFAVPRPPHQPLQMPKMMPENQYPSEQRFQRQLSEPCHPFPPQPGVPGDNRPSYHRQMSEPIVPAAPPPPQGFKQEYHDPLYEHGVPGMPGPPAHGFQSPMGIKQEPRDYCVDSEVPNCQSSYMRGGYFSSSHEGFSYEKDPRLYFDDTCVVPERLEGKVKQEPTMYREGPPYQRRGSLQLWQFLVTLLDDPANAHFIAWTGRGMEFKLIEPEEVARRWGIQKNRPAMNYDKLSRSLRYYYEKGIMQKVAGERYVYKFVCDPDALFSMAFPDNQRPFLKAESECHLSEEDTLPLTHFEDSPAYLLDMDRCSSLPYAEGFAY

With TGGCAT, the binding signal with FEV is 1.3 fold enrichment (6-mer frequency, TF over GST control); with ETV5, 1.13 fold enrichment (6-mer frequency, TF over GST control); in the assay with HSF1, 1.26 fold enrichment (6-mer frequency, TF over GST control); with SPIC it was 1.24 fold enrichment (6-mer frequency, TF over GST control); in the assay with ELF4 it was 1.18 fold enrichment (6-mer frequency, TF over GST control); with ELK4 it was 1.21 fold enrichment (6-mer frequency, TF over GST control). The binding signal is 1.37 fold enrichment (6-mer frequency, TF over GST control) with ETV2; 1.24 fold enrichment (6-mer frequency, TF over GST control) with ELF3; 1.21 fold enrichment (6-mer frequency, TF over GST control) with CRX; 1.18 fold enrichment (6-mer frequency, TF over GST control) in the assay with ETV1; 1.11 fold enrichment (6-mer frequency, TF over GST control) with ERF; 1.1 fold enrichment (6-mer frequency, TF over GST control) with ETV3L. The binding signal in the assay with ETS2 was 1.14 fold enrichment (6-mer frequency, TF over GST control); with SPDEF, 1.09 fold enrichment (6-mer frequency, TF over GST control); in the assay with ETV7, 1.1 fold enrichment (6-mer frequency, TF over GST control); with ELF5, 1.06 fold enrichment (6-mer frequency, TF over GST control); with ETV3, 1.23 fold enrichment (6-mer frequency, TF over GST control); with ETV6, 1.25 fold enrichment (6-mer frequency, TF over GST control).
